Molecules are shown by their SMILES. Values joined by “and” are separate entries in the source; they are usually repeats but may differ in a detail not shown here. Equal values may be shown once. More than one record can exist for a structure, and the calls need not agree. Active and inactive are the calls of the source. How the source made its calls: active means hit-call score of the fitted dose curve at least 0.9, where 1 is the maximum; inactive means score below 0.9.

One assay can be described thus: CCTE_Mundy_HCI_Cortical_Synap_Neur_Matur_NeuriteLength: CCTE's Synaptogenesis and Neurite Maturation Assay in rat cortical cells for Neurite Length, Mundy Lab (AID 2284214).
Conditions: not given
A digest of the protocol:
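Rat primary cortical cells were plated, treated with AraC at DIV 5 to arrest glial growth, then chemical-dosed with media change at DIV 7 through DIV 12. Fixed cells stained for MAP2, synaptophysin and Hoechst; neurite length quantified by high-content imaging.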
What is called AC50 is the concentration giving half of the maximal activity seen. As to `CCCCC(CC)COC(=O)c1ccccc1C(=O)OCC(CC)CCCC` (stereo not drawn), the AC50 was 3.85 µM (active) and 4.26 µM (active).
The same measure, in the same setting: under `COC(=O)N(OC)c1ccccc1COc1ccn(-c2ccc(Cl)cc2)n1` stands 0.0838 µM (active).
Same read-out and setting: the figure for `CC(C)(C)c1ccc(CSc2cnn(C(C)(C)C)c(=O)c2Cl)cc1` is 0.000626 µM (active).
On to `N#Cc1nn(-c2c(Cl)cc(C(F)(F)F)cc2Cl)c(N)c1S(=O)C(F)(F)F` (stereo not drawn), for which the outcome was inactive.
As for `Cc1ccc(-c2c(Cl)nc(C#N)n2S(=O)(=O)N(C)C)cc1`, the AC50 is 85.7 µM (active).
Still for that read-out and setting: the figure for `CCCCOC(=O)c1ccccc1C(=O)OCCCC` is 64.7 µM (active); for `C=CCC1=C(C)[C@@H](OC(=O)[C@@H]2[C@@H](C=C(C)C)C2(C)C)CC1=O` it is 23.9 µM (active); for `CN(C)C(=S)SSC(=S)N(C)C` it is 0.0549 µM (active).
As to `CNC(=O)ON=CC(C)(C)SC`, the result was inactive.
On the same count and under the same terms, the entry for `C=CCC1=C(C)C(OC(=O)C2C(C=C(C)C)C2(C)C)CC1=O` (stereo not drawn) is “inactive”; for `COP(N)(=O)SC` (stereo not drawn) it is “inactive”.
For `CCOc1cc(Oc2ccc(C(F)(F)F)cc2Cl)ccc1[N+](=O)[O-]`, the AC50 was 16.1 µM (active).
Same read-out and setting: the figure for `CO/C=C(/C(=O)OC)c1ccccc1Oc1cc(Oc2ccccc2C#N)ncn1` is 3.56 µM (active).
On the same count and under the same terms, the figure for `COP(=S)(OC)Oc1nc(Cl)c(Cl)cc1Cl` is 25.9 µM (active); for `CCCCNC(=O)n1c(NC(=O)OC)nc2ccccc21` it is 15 µM (active).
Regarding `C=CC1(C)OC(=O)N(c2cc(Cl)cc(Cl)c2)C1=O` (stereo not drawn), the call was inactive.
Regarding `CCOC(=O)CC(SP(=S)(OC)OC)C(=O)OCC` (stereo not drawn), the concentration at half-maximal activity (AC50) was 61.9 µM (active) and the outcome was inactive.

A short description of the next assay: CCTE_Mundy_HCI_Cortical_Synap_Neur_Matur_NeuriteSpotCountPerNeuron: CCTE's Synaptogenesis and Neurite Maturation Assay in rat cortical cells for Neurite Spot Count per Neuron Count, Mundy Lab (AID 2284215).
Conditions: not given
In outline: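 Read-out: neurite-associated synaptophysin puncta per neuron, imaged by high-content analysis after MAP2, synaptophysin and Hoechst staining. Rat primary cortical cultures, dosed DIV 7 through DIV 12; DMSO served as baseline.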
Regarding `CCCCC(CC)COC(=O)c1ccccc1C(=O)OCC(CC)CCCC` (stereo not drawn), the AC50 is 5.47 µM (active) and 3.59 µM (active).
On the same count and under the same terms, the figure for `COC(=O)N(OC)c1ccccc1COc1ccn(-c2ccc(Cl)cc2)n1` is 0.0537 µM (active).
Still for that read-out and setting: the figure for `CC(C)(C)c1ccc(CSc2cnn(C(C)(C)C)c(=O)c2Cl)cc1` is 0.000469 µM (active); for `N#Cc1nn(-c2c(Cl)cc(C(F)(F)F)cc2Cl)c(N)c1S(=O)C(F)(F)F` (stereo not drawn) it is 3.22 µM (active); for `Cc1ccc(-c2c(Cl)nc(C#N)n2S(=O)(=O)N(C)C)cc1` it is 70.3 µM (active).
On the same count and under the same terms, the figure for `CCCCOC(=O)c1ccccc1C(=O)OCCCC` is 50 µM (active); for `C=CCC1=C(C)[C@@H](OC(=O)[C@@H]2[C@@H](C=C(C)C)C2(C)C)CC1=O` it is 22.1 µM (active).
On to `CN(C)C(=S)SSC(=S)N(C)C`, for which the AC50 is 0.0745 µM (active).
As for `CNC(=O)ON=CC(C)(C)SC`, the molecule was called inactive.
The same measure, in the same setting: the entry for `C=CCC1=C(C)C(OC(=O)C2C(C=C(C)C)C2(C)C)CC1=O` (stereo not drawn) is “inactive”; for `COP(N)(=O)SC` (stereo not drawn) it is “inactive”.
Regarding `CCOc1cc(Oc2ccc(C(F)(F)F)cc2Cl)ccc1[N+](=O)[O-]`, the AC50 is 11.6 µM (active).
Still for that read-out and setting: under `CO/C=C(/C(=O)OC)c1ccccc1Oc1cc(Oc2ccccc2C#N)ncn1` stands 2.75 µM (active); under `COP(=S)(OC)Oc1nc(Cl)c(Cl)cc1Cl`, 20.7 µM (active).
On to `CCCCNC(=O)n1c(NC(=O)OC)nc2ccccc21`, for which the outcome was inactive.
For the molecule `C=CC1(C)OC(=O)N(c2cc(Cl)cc(Cl)c2)C1=O` (stereo not drawn), the result was inactive.
As to `CCOC(=O)CC(SP(=S)(OC)OC)C(=O)OCC` (stereo not drawn), the AC50 was 50 µM (active) and the molecule was classed as inactive.

Another assay is described as follows: TAMU_PeakParms_SingleDonor1434_Chronotropy: Texas A&M University (TAMU) 1.5-hr Human Induced Pluripotent Stem Cell (iPSC)-derived Cardiomyocytes Calcium (Ca+2) Flux Assay for Cardiotoxicity: Chronotropy (changes in peak frequency) (AID 2284217). To be noted: actives raise or lower the signal. In outline: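 Beat frequency of single-donor iPSC cardiomyocytes was recorded through a calcium-sensitive dye 1.5 hours after exposure to four concentrations up to 100 uM. An EC05 point of departure was derived.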
For the molecule `CCCCC(CC)COC(=O)c1ccccc1C(=O)OCC(CC)CCCC` (stereo not drawn), the AC50 is 50 µM (active).
In the case of `Oc1ccccc1-c1ccccc1`, the half-maximal activity concentration (AC50) was 45.1 µM (active).
In the case of `CNC(=O)ON=CC(C)(C)SC`, the outcome was inactive.
The same measure, in the same setting: under `CCCCNC(=O)OCC#CI` stands “inactive”.

The nature of the next assay: CCTE_Mundy_HCI_Cortical_Synap_Neur_Matur_SynapseCount: CCTE's Synaptogenesis and Neurite Maturation Assay in rat cortical cells for Synapse Count, Mundy Lab (AID 2284218).
Conditions: not given
In outline: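 Rat primary cortical cells in 96-well plates received AraC at DIV 5 and were dosed with chemicals at DIV 7 with media change, through DIV 12 (288.33 h). Synapses per neuron counted by high-content imaging of MAP2/synaptophysin/Hoechst staining, versus DMSO baseline.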
As to `CCCCC(CC)COC(=O)c1ccccc1C(=O)OCC(CC)CCCC` (stereo not drawn), the half-maximal activity concentration (AC50) is 6.28 µM (active) and 4 µM (active).
On the same count and under the same terms, under `COC(=O)N(OC)c1ccccc1COc1ccn(-c2ccc(Cl)cc2)n1` stands 0.0709 µM (active).
The same measure, in the same setting: under `CC(C)(C)c1ccc(CSc2cnn(C(C)(C)C)c(=O)c2Cl)cc1` stands 0.000602 µM (active); under `N#Cc1nn(-c2c(Cl)cc(C(F)(F)F)cc2Cl)c(N)c1S(=O)C(F)(F)F` (stereo not drawn), 3.22 µM (active); under `Cc1ccc(-c2c(Cl)nc(C#N)n2S(=O)(=O)N(C)C)cc1`, 74.3 µM (active).
Regarding `CCCCOC(=O)c1ccccc1C(=O)OCCCC`, the AC50 is 50 µM (active).
The same measure, in the same setting: the figure for `C=CCC1=C(C)[C@@H](OC(=O)[C@@H]2[C@@H](C=C(C)C)C2(C)C)CC1=O` is 22.2 µM (active).
As for `CN(C)C(=S)SSC(=S)N(C)C`, the AC50 was 0.0587 µM (active).
As to `CNC(=O)ON=CC(C)(C)SC`, the call was inactive.
The same measure, in the same setting: under `C=CCC1=C(C)C(OC(=O)C2C(C=C(C)C)C2(C)C)CC1=O` (stereo not drawn) stands “inactive”; under `COP(N)(=O)SC` (stereo not drawn), “inactive”.
`CCOc1cc(Oc2ccc(C(F)(F)F)cc2Cl)ccc1[N+](=O)[O-]`: the half-maximal activity concentration (AC50) is 11.9 µM (active).
Still for that read-out and setting: the figure for `CO/C=C(/C(=O)OC)c1ccccc1Oc1cc(Oc2ccccc2C#N)ncn1` is 3.62 µM (active); for `COP(=S)(OC)Oc1nc(Cl)c(Cl)cc1Cl` it is 22.4 µM (active).
Take `CCCCNC(=O)n1c(NC(=O)OC)nc2ccccc21`: the molecule was classed as inactive.
As to `C=CC1(C)OC(=O)N(c2cc(Cl)cc(Cl)c2)C1=O` (stereo not drawn), the result was inactive.
As for `CCOC(=O)CC(SP(=S)(OC)OC)C(=O)OCC` (stereo not drawn), the AC50 was 50 µM (active) and the outcome was inactive.

Values taken from PubChem BioAssay (EPA / NIEHS).
